Results reported in PubChem BioAssay (NCI).
This is part of a sample that, as a whole, favours compounds with a hit. Of some 83,000 tested, about 20% had one in any assay.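 Testing used 96-well plates and a 48-hour single-concentration exposure. Example: -40 means 40% of the starting cells died.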 A number with no mark means an inactive call. Active and inactive are the calls of the source. The calls were made as follows: active = growth percent below 10; inactive = the rest.

Assays:
Experiment in all cases: NCI-60 one-dose screen, 48 h (100 = growth as untreated, 0 = no growth, -100 = all killed)
DU-145 prostate = conditions: 10 µM unless noted
K-562 leukemia = conditions: 10 µM unless noted
MALME-3M melanoma = conditions: 10 µM unless noted
MDA-MB-231 breast = conditions: 10 µM unless noted
RXF 393 renal = conditions: 10 µM unless noted
SF-268 CNS = conditions: 10 µM unless noted
SF-295 CNS = conditions: 10 µM unless noted
SF-539 CNS = conditions: 10 µM unless noted
UACC-257 melanoma = conditions: 10 µM unless noted
M14 melanoma = conditions: 10 µM unless noted
HCT-15 colon = conditions: 10 µM unless noted
HT29 colon = conditions: 10 µM unless noted
SNB-75 CNS = conditions: 10 µM unless noted
SNB-19 CNS = conditions: 10 µM unless noted
U251 CNS = conditions: 10 µM unless noted
PC-3 prostate = conditions: 10 µM unless noted
SK-MEL-5 melanoma = conditions: 10 µM unless noted
UACC-62 melanoma = conditions: 10 µM unless noted
LOX IMVI melanoma = conditions: 10 µM
SK-MEL-28 melanoma = conditions: 10 µM unless noted

SMILES | growth (DU-145 prostate) | growth (K-562 leukemia) | growth (MALME-3M melanoma) | growth (MDA-MB-231 breast) | growth (RXF 393 renal) | growth (SF-268 CNS) | growth (SF-295 CNS) | growth (SF-539 CNS) | growth (UACC-257 melanoma) | growth (M14 melanoma) | growth (HCT-15 colon) | growth (HT29 colon) | growth (SNB-75 CNS) | growth (SNB-19 CNS) | growth (U251 CNS) | growth (PC-3 prostate) | growth (SK-MEL-5 melanoma) | growth (UACC-62 melanoma) | growth (LOX IMVI melanoma) | growth (SK-MEL-28 melanoma)
CC1(O)CCCCCC1 | 106% | 85.3% | 117% | 106% | 108% | 101% | 98.7% | 102% | 101% | 96.2% | 102% | 110% | 86.3% | 97.6% | 101% | 103% | 101% | 100% | 94.2% | 106%
c1csc(-c2[nH]nc3c2CCc2ccccc2-3)c1 | 103% | 114% | 79.3% | 37.2% | 94.7% | 101% | 91.7% | 82.1% | 98.6% | 107% | 30.7% | 92.4% | 55.6% | 70.3% | 78.1% | 81.7% | 84.8% | 90% | 97.5% | 104%
CN1CCC(CN2c3ccccc3Sc3ccccc32)C1 (stereo not drawn) | 92.4% | 38% | 79.8% | 59.5% | 91.4% | 89.2% | 95.7% | 86.3% | 88.6% | 73.6% | 83.9% | 45.8% | 57.7% | 98.1% | 91.1% | 63.6% | 76.6% | 90.4% | 76.5% | 
COc1ccc2c(c1)c(CC(=O)O)c(C)n2C(=O)c1ccc(Cl)cc1 | 107% | 73.5% | 85.1% | 102% | 109% | 109% | 68.6% | 114% | 109% | 95.7% | 104% | 111% | 84.7% | 110% | 90.3% | 104% | 93.6% | 95.5% | 90.9% | 97.3%
COc1ccc2c(c1OC)OCC(CN(C)C)C2=O (stereo not drawn) | 91.9% | -100% (active) | 71.5% | 96.7% | 98% | 110% | 96.2% | 97.1% | 99.1% | 98.5% | -58.5% (active) | 73.3% | 93.4% | 99.1% | 103% | 98.3% | 101% | 95.9% | 87% | 
COC1=CC(=O)c2c(O)c3c(c(O)c2C1=O)CC(C)(O)OC3 (stereo not drawn) | 12.7% | 13.4% | -96.6% (active) | 28.3% | 11.1% | 18.3% | 5.39% (active) | -2.19% (active) | 5.54% (active) | -52.4% (active) | 0.909% (active) | -10.8% (active) | 41.8% | 7.01% (active) | 17.3% | 8.93% (active) | -92.4% (active) | -14.2% (active) | 11.4% | 
CN(C)c1ccc(/C=C/c2cc[n+](C)c(/C=C/c3ccc(N(C)C)cc3)c2)cc1 | 23% | 4.82% (active) | 1.82% (active) | 8.47% (active) | 28.3% | 24.2% | -3.21% (active) | 27.1% | -18.8% (active) | 14.4% | 19.5% | -7.82% (active) | 22.3% | 27% | 15.3% | 3.98% (active) | -95.6% (active) | 12.3% | 12.3% | 20.6%
CCCN(CCC)C(=O)c1ccc(C)cc1 | 109% | 109% | 100% | 108% | 113% | 100% | 91.9% | 101% | 91.3% | 95.2% | 100% | 96% | 105% | 98.2% | 85.5% | 86.5% | 92.2% | 97.2% | 95.4% | 105%
O=C1/C(=C/c2ccccc2)CCC/C1=C\c1ccccc1 | 90% | 62% | 89.5% | 98.9% | 98% | 86.9% | 91.8% | 111% | 84.5% | 64% | 81.5% | 30.5% | 95.9% | 94.6% | 66.2% | 88.9% | 86.7% | 82.6% | 28.8% | 98.5%
C[C@@]1(CO)[C@H](O)CC[C@@]2(C)[C@H]1CC[C@H]1C[C@@H]3C[C@@]12CC[C@@]3(O)COC(=O)CN | 9.57% (active) | 34.2% | 77.4% | 92% | 5.23% (active) | 50.5% | 8.57% (active) | -13.9% (active) | 21% | 42.4% | 54% | 38.7% | 57.3% | 59.6% | 44.3% | 45.4% | -43.8% (active) | 26.3% | 29% | 
CCN(CC)CC(O)CNc1ccc(NCC2CO2)c2c1C(=O)c1ccccc1C2=O (stereo not drawn) | -19.1% (active) | -25.6% (active) | -44.4% (active) | -2.98% (active) | 4.29% (active) | -7.61% (active) | 20.4% | -39.4% (active) | -2.17% (active) | -63.1% (active) | -38.1% (active) | -42.9% (active) | -66% (active) | 3.77% (active) | -51.8% (active) | -28.4% (active) | -89.8% (active) | -73.5% (active) | -54.1% (active) | 
OC(c1cc2ccc(C(F)(F)F)cc2c2cc(C(F)(F)F)ccc12)C1CCCCN1 (stereo not drawn) | -99.3% (active) | -95% (active) | -72.6% (active) | -79.1% (active) | -79.6% (active) | -81.7% (active) | -96% (active) | -88.1% (active) | -86.4% (active) | -85.2% (active) | -90.4% (active) | -100% (active) | -94.4% (active) | -80.6% (active) | -100% (active) | -95.2% (active) | -95.4% (active) | -96.5% (active) | -100% (active) | -99.3% (active)
CCCCCCCCCCCC1N=C(N)N=C(N)N1c1cccc(Br)c1 (stereo not drawn) | 17.7% | -20.1% (active) | 76% | -48.1% (active) | -32.1% (active) | 8.27% (active) | 18.9% | 12% | 61.3% | 11.4% | 71.5% | -81.8% (active) | -12.7% (active) | -93.6% (active) | -75.2% (active) | -55.2% (active) | 19.3% | 37.9% | 9.55% (active) | 70.4%
COc1cc(NCc2ccc3nc(N)nc(N)c3c2C)cc(OC)c1OC (tested in a mixture with another compound) | 49.6% | 27.9% | 37.2% | 61.6% | 30.1% | 24.1% | 17.1% | 25.3% | 23.5% | 20.9% | 26.1% | 20% | 33.1% | 31.8% | 31.2% | 23.4% | 21.1% | 30.5% | 16.3% | 
O=C(O)c1cc2c(s1)C(=O)c1sccc1C2=O | -100% (active) | -1.53% (active) | -98.9% (active) | 75% | 34.2% | 45.2% | 57.4% | -66.1% (active) | 48.3% | -96.3% (active) | -59.3% (active) | 65.8% | -91.6% (active) | -2.34% (active) | 30.4% | 56.5% | -100% (active) | 51% | -72.5% (active) | 
